{
  "source": "PubChem BioAssay",
  "note": "Activity calls are given as the source filed them. No rule for the calls is given here.",
  "data": [
    {"test": "inhibition of Brca1/Bard1 split-luciferase complementation, confirmation, counter-screen for Mdm2/MdmX interaction inhibitor project, luminescence, single concentration (AID 504668)", "conditions": "Brca1/Bard1 bimolecular luciferase complementation counterscreen, at 8 µM, hits give high values", "values": [
      {"smiles": "COc1ccc2c(C(=O)CCl)c[nH]c2c1", "inhibition": "24.1% (active)"},
      {"smiles": "COc1ccc(C(=O)C(CN2CCOCC2)c2ccccc2)cc1", "note": "(stereo not given)", "inhibition": "27.4% (active)"},
      {"smiles": "COc1ccc2[nH]c3c(N4CCC(O)(c5cccc(C(F)(F)F)c5)CC4)ncnc3c2c1", "inhibition": "32.1% (active)"},
      {"smiles": "FC(F)(F)c1cccc(NC(=S)N(CCCN2CCCC2)Cc2cccn2Cc2ccc(Cl)cc2)c1", "inhibition": "30.3% (active)"},
      {"smiles": "CN(CC(=O)Nc1ccccc1Cl)C(=O)COC(=O)c1nc(Cl)c(Cl)c(Cl)c1Cl", "inhibition": "30.8% (active)"},
      {"smiles": "O=C(NNC(=O)c1ccccc1OCc1ccccc1)c1ccccc1O", "inhibition": "34.8% (active)"},
      {"smiles": "Cc1c(Cl)cccc1N/C(SCC(=O)N1CCCCCC1)=C(/C#N)c1nc2ccccc2s1", "inhibition": "36% (active)"},
      {"smiles": "COc1ccc(N/N=C(/N=Nc2nc(C)cc(=O)[nH]2)c2ccccc2)cc1", "inhibition": "30.7% (active)"},
      {"smiles": "Nc1cccc2nc3ccccc3cc12", "inhibition": "32.2% (active)"},
      {"smiles": "O=C(Nc1ccc(N2CCCCC2)cc1)c1ccccn1", "inhibition": "27.9% (active)"},
      {"smiles": "O=C(N/N=C/c1c(O)ccc2ccccc12)c1cccnc1", "inhibition": "29.9% (active)"},
      {"smiles": "CCc1ccc(S(=O)(=O)/N=C2\\C=C(Nc3ccc(C(=O)O)cc3)C(=O)c3ccccc32)cc1", "inhibition": "33.2% (active)"},
      {"smiles": "CC1=[N+](C)c2ccc3ccccc3c2C1(C)C", "inhibition": "28.2% (active)"},
      {"smiles": "Cc1nnc(-c2ccccc2)c(=O)n1/N=C/c1c(O)ccc2ccccc12", "inhibition": "30.7% (active)"},
      {"smiles": "CC1(C)Cc2c(sc(NC(=O)c3ccc(C(=O)c4ccccc4)cc3)c2C(N)=O)C(C)(C)N1", "inhibition": "34.2% (active)"},
      {"smiles": "Clc1ccc(C2=Nn3c(nnc3-c3n[nH]c4c3CCC4)SC2)cc1Cl", "inhibition": "34% (active)"},
      {"smiles": "CCC(=O)Nc1cccc(C(=O)/C=C/c2ccccc2)c1", "inhibition": "34.4% (active)"},
      {"smiles": "COc1ccc(/C=C2\\SC(=S)N(CCC(=O)NCCc3ccc(O)cc3)C2=O)cc1", "inhibition": "27.4% (active)"},
      {"smiles": "Cc1ccc(O)c(N=Nc2nccs2)c1", "inhibition": "23.2% (active)"},
      {"smiles": "CN1CCN(Cc2cc(COCc3ccccc3)c3cccnc3c2O)CC1", "inhibition": "29.5% (active)"},
      {"smiles": "O=C(/C=C/c1ccc(OCc2c(F)cccc2Cl)cc1)N1CCOCC1", "inhibition": "27.7% (active)"},
      {"smiles": "CN(Cc1cnc2nc(N)nc(N)c2n1)c1ccc(C(=O)N[C@@H](CCC(=O)O)C(=O)O)cc1", "inhibition": "29.8% (active)"},
      {"smiles": "C(=N\\Nc1nc(-c2ccccn2)nc2ccccc12)/c1ccccc1", "inhibition": "26.1% (active)"},
      {"smiles": "CC[N+]1=C(C)C(C)(C)c2cc(C)ccc21", "inhibition": "28.2% (active)"},
      {"smiles": "COc1cc(/C=C2\\CC/C(=C\\c3cc(OC)c(O)c(OC)c3)C2=O)cc(OC)c1O", "inhibition": "25.6% (active)"},
      {"smiles": "Cc1c(C(=O)Nc2cccc(Cl)c2)oc2ccc(S(=O)(=O)N3CCC4(CC3)OCCO4)cc12", "inhibition": "32.3% (active)"},
      {"smiles": "O=C1C(=C2SCCCS2)CC/C1=C\\c1ccc(F)cc1", "inhibition": "25.5% (active)"},
      {"smiles": "O=C(Oc1ccnc2cc(Cl)ccc12)N1CCCCCC1", "inhibition": "30% (active)"},
      {"smiles": "Cn1c(=O)c(C#N)c(-c2ccc(F)cc2)c2cc(C(=O)c3cc(Cl)cc(Cl)c3O)cnc21", "inhibition": "29.6% (active)"},
      {"smiles": "FC(F)(F)c1ccc(CN2C[C@@H]3C(c4ccccc4)C4(c5ccccc5)CC3(C4)[C@H]2c2ccccc2)cc1", "note": "(stereo not given in full)", "inhibition": "27.2% (active)"},
      {"smiles": "CCCCC(=O)NC(c1cccs1)c1cc(Cl)c2cccnc2c1O", "note": "(stereo not given)", "inhibition": "28.5% (active)"},
      {"smiles": "CCOc1ccc(N(C(=O)/C=C/C(=O)Nc2cc(C)on2)C(C(=O)NC2CCCC2)c2ccccc2C)cc1", "note": "(stereo not given)", "inhibition": "27.4% (active)"},
      {"smiles": "CC(=O)/C(C#N)=C1\\NC(=O)C(Cc2ccccc2Cl)S1", "note": "(stereo not given)", "inhibition": "30.1% (active)"},
      {"smiles": "O=C(CCN1C(=O)/C(=C/c2ccccc2F)SC1=S)NCCc1ccc(O)cc1", "inhibition": "33% (active)"},
      {"smiles": "COc1ccc(/C=C2\\CCC/C(=C\\C=N\\N(C)C)C2=O)cc1", "inhibition": "29.2% (active)"},
      {"smiles": "O=C(/C=C/c1ccc(Cl)cc1)c1ccc([N+](=O)[O-])o1", "inhibition": "31.4% (active)"},
      {"smiles": "CSc1nc2nccc(/C=C\\c3ccccc3)n2n1", "inhibition": "23.7% (active)"},
      {"smiles": "O=C(/C=C/c1ccccc1)NC(NC(=S)Nc1ccc(Cl)cc1Cl)C(Cl)(Cl)Cl", "note": "(stereo not given)", "inhibition": "23.4% (active)"},
      {"smiles": "COc1cccc(/C=C2\\SC(=S)N(CCCC(=O)N3CCCC3)C2=O)c1", "inhibition": "35% (active)"},
      {"smiles": "O=C(c1ccc(S(=O)(=O)c2ccccc2Cl)c([N+](=O)[O-])c1)N1CCN(Cc2ccccc2)CC1", "inhibition": "29.6% (active)"}
    ]}
  ]
}
